From PubChem BioAssay AID1159580 (chemical genetic matrix, 2015)
Several values for one entry are separate records, joined by “and”; a condition that tells them apart may be missing. Equal entries are not always repeated. About 2,000 (36%) of roughly 5,500 compounds were called active. Roughly 18% stayed inconclusive and do not appear here. No stated cut-off is given here; in the data, active means normalized growth mostly below about 0.91 (no sharp cut-off); inconclusive means no clear call, values can overlap the other calls; inactive means mostly above about 0.92. The list shows a part of the results.

Assay: chemical genetic growth profiling, strain panel (AID 1159580);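 further: tested at 20 µM; growth read once vehicle control cultures reached saturation at 30 °C; 1 = growth at the plate median or of vehicle wells; lower values mean less growth of the strain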
Conditions: S. cerevisiae deletion strains, growth OD

Measured: normalized growth

COc1ccc2c(C)cc(=O)oc2c1
inactive: locus YAL013W, strain DEP1, hits give low values 1.02 | locus YAL021C, strain ccr4, hits give low values 0.979 | locus YAL026C, strain drs2, hits give low values 0.989 | locus YAL030W, strain snc1, hits give low values 1.02 | locus YBL061C, strain skt5, hits give low values 0.993 | locus YBR009C, strain hhf1, hits give low values 1.01 | locus YBR021W, strain FUR4, hits give low values 0.976 | locus YBR023C, strain chs3, hits give low values 0.989 | locus YBR171W, strain sec66, hits give low values 0.985 | locus YBR229C, strain ROT2, hits give low values 1.01 | locus YBR231C, strain swc5, hits give low values 0.987 | locus YBR279W, strain paf1, hits give low values 0.995 | locus YCL011C, strain gbp2, hits give low values 0.999 | locus YCL016C, strain dcc1, hits give low values 0.997 | locus YCL029C, strain bik1, hits give low values 1.03 | locus YCL061C, strain MRC1, hits give low values 0.995 | locus YCL069W, strain vba3, hits give low values 0.964 | locus YCR088W, strain abp1, hits give low values 0.979 | locus YDL005C, strain med2, hits give low values 0.974 | locus YDL035C, strain GPR1, hits give low values 1.02 | locus YDL040C, strain nat1, hits give low values 0.99 | locus YDL074C, strain BRE1, hits give low values 0.995 | locus YDL101C, strain DUN1, hits give low values 1.02 | locus YDL134C, strain PPH21, hits give low values 0.992 | locus YDL185W, strain tfp1, hits give low values 1.04 | locus YDL192W, strain arf1, hits give low values 1.02 | locus YDR001C, strain nth1, hits give low values 0.981 | locus YDR069C, strain doa4, hits give low values 1 | locus YDR101C, strain arx1, hits give low values 1.01 | locus YDR137W, strain rgp1, hits give low values 0.979 | locus YDR159W, strain sac3, hits give low values 0.995 | locus YDR162C, strain NBP2, hits give low values 1.03 | locus YDR195W, strain ref2 1.04 | locus YDR297W, strain sur2, hits give low values 1.01 | locus YDR318W, strain mcm21, hits give low values 1.02 | locus YDR334W, strain swr1, hits give low values 0.956 | locus YDR335W, strain msn5, hits give low values 0.981 | locus YDR388W, hits give low values 1.01 | locus YDR392W, strain spt3, hits give low values 0.978 | locus YDR502C, strain sam2, hits give low values 1.03 | locus YEL003W, strain gim4, hits give low values 0.982 | locus YEL037C, strain rad23, hits give low values 0.973 | locus YEL061C, strain CIN8 (second series), hits give low values 0.975 | locus YER015W, strain faa2, hits give low values 1 | locus YER016W, strain bim1, hits give low values 0.998 | locus YER110C, hits give low values 1.02 | locus YER111C, strain swi4, hits give low values 0.992 | locus YER155C, strain BEM2 (second series), hits give low values 0.976 | locus YER155C, strain BEM2, hits give low values 1.01 | locus YER167W, strain BCK2, hits give low values 1 | locus YFR010W, strain ubp6, hits give low values 0.966 | locus YGL078C, strain dbp3, hits give low values 1.03 | locus YGL086W, strain mad1, hits give low values 1 | locus YGL167C, strain pmr1, hits give low values 0.983 | locus YGL173C, strain kem1, hits give low values 0.983 | locus YGL227W, strain vid30, hits give low values 0.993 | locus YGL240W, strain doc1, hits give low values 0.99 | locus YGL248W, strain PDE1, hits give low values 1.02 | locus YGL253W, strain hxk2, hits give low values 0.994 | locus YGR078C, strain PAC10, hits give low values 1.01 | locus YGR135W, strain pre9, hits give low values 1.01 | locus YGR252W, strain gcn5, hits give low values 0.981 | locus YHR013C, strain ard1, hits give low values 0.956 | locus YHR027C, strain rpn1, hits give low values 1 | locus YHR030C, strain SLT2, hits give low values 1 and 0.963 | locus YHR079C, strain IRE1 (second series), hits give low values 1.02 | locus YHR079C, strain IRE1, hits give low values 0.98 | locus YHR094C, strain hxt1, hits give low values 1.03 | locus YHR129C, strain ARP1, hits give low values 1.01 | locus YHR142W, strain chs7, hits give low values 0.97 | locus YHR200W, strain rpn10, hits give low values 1.01 | locus YIL066C, strain RNR3, hits give low values 1.01 | locus YIL073C, strain SPO22, hits give low values 1.06 | locus YIL125W, strain kgd1, hits give low values 1.04 | locus YIR030C, strain dcg1, hits give low values 1.03 | locus YJL092W, strain hpr5, hits give low values 0.999 | locus YJL095W, strain BCK1 (second series), hits give low values 0.99 | locus YJL095W, strain BCK1, hits give low values 1.02 and 0.987 | locus YJL115W, strain asf1, hits give low values 0.976 | locus YJL129C, strain trk1, hits give low values 1.01 | locus YJL134W, strain LCB3, hits give low values 1 | locus YJL154C, strain vps35, hits give low values 0.97 | locus YJL164C, strain tpk1, hits give low values 0.983 | locus YJL166W, strain qcr8, hits give low values 0.968 | locus YJL168C, strain set2, hits give low values 1.03
